Screens deposited in PubChem by National Center for Advancing Translational Sciences (NCATS).
HT1080NT lethal: kills 2HG-producing HT-1080-NT fibrosarcoma cells; HT-1080-NT fibrosarcoma viability, CellTiter-Glo ATP luminescence, 48 h; Potency, µM (top dose mostly 46.1 µM), without a hit: at the top dose activity, negative = less viability, usual class: cytotoxic; 360,000 compounds, 1.6% hits; AID 686970;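 further: NT is the 2HG producing partner of a matched IDH1 knockdown line; potency means the concentration at half of the fitted maximal effect; 0% = DMSO-treated cells and -100% = media-only wells without cells; nearly all actives have a fitted effect of over 55% in size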
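Luminescent CellTiter-Glo readout after 48 hours of compound exposure at 37 degrees C defined viability of HT-1080-NT cells. Activity was normalized to DMSO wells and cell-free media wells; concentration-response curves were fitted and assigned curve classes.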
IL-1B inflam inh: inhibitors of inflammasome signaling (IL-1 beta secretion) | THP-1 LPS/ATP IL-1B secretion, AlphaLISA, 16 h; hits give low values | activity change, % at 57.5 µM | 360,000 compounds, 4.7% hits | AID 743279; in the data active means activity change below about -50%; inconclusive means mostly about -30% to -49%
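THP-1 cells pretreated 1 hr with compounds (up to 57.5 uM final), then stimulated with LPS (250 ng/mL final) plus ATP (1.25 mM final); secreted IL-1B measured by AlphaLISA after 16 hr, decreased signal indicating inhibition.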
ELG1 DNA repair: blocks ELG1-dependent DNA repair in HEK293T cells | HEK293T ELG1-luciferase reporter, luminescence, 16 h; DNA damage induced by 5-fluorouridine | 330,000 compounds, 2.3% hits | AID 504467 | Potency, µM (doses to about 46.1 µM), for the others: top-dose activity change, negative = inhibition, usual class: inhibitors; further: potency means the concentration at half of the fitted maximal effect; nearly all actives have a fitted effect of over 55% in size
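Quantitative HTS, concentration-response format. 2,000 cells/well co-treated with 5-fluorouridine and compound, 16 hr in 5% CO2 at 37 °C; ONE-Glo luminescence read after 30 min.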
DT40 TDP1 CPT: DT40-hTDP1 cell growth loss with CPT | chicken DT40 Tdp1-/-;hTDP1 cells + 20 nM CPT, ATP luminescence, 48 h | Potency, µM (highest dose often 46.2 µM), for the others: at the highest dose activity change, negative = growth inhibition, most hits filed as inhibitors | 420,000 compounds, 12% hits | AID 686979; further: potency means the concentration at half of the fitted maximal effect; nearly all actives have a fitted effect of over 55% in size
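Chicken DT40 Tdp1-/- cells complemented with human TDP1, 400 cells/well, exposed to compounds plus 20 nM camptothecin for at least 48 h at 37 C; viability read as ATP content by CellTiter-Glo luminescence.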
HT1080 IDH1KD tx: HT-1080 IDH1 knockdown cell toxicity (counter line). HT-1080 IDH1 knockdown viability, ATP luminescence, 48 h. Potency, µM (highest dose often 46.1 µM), inactives show at the top dose activity, negative = toxicity, actives largely listed as cytotoxic. 360,000 compounds, 2% hits. AID 686971;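 further: potency means the concentration at half of the fitted maximal effect; 0% = DMSO wells and -100% = cell-free medium wells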
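Knockdown cells (IDH1KD HT-1080) received compounds 2 h after plating at 750 cells/well and were kept 48 h at 37 °C in 5% FBS RPMI. A CellTiter-Glo luminescence read gave % activity for curve fitting.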
TDP1 cell noCPT: qHTS for Inhibitors of human tyrosyl-DNA phosphodiesterase 1 (TDP1): qHTS in cells in absence of CPT; DT40 Tdp1-/- hTDP1 cells, no CPT, ATP luminescence, 48 h; Potency, µM (doses to about 46.2 µM), for inactives: at the top dose activity change, negative = growth inhibition, actives largely listed as inhibitors; 420,000 compounds, 15% hits; further: potency means the concentration at half of the fitted maximal effect; nearly all actives have a fitted effect of over 55% in size
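Cells were dispensed at 400 per well, compounds added by pin tool, plates incubated ≥48 hr at 37 °C, then CellTiter-Glo added for 30 min at room temperature before luminescence reading. Line: DT40 Tdp1-/- complemented with hTDP1; camptothecin omitted.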
An asterisk follows results filed as active; ? = inconclusive; · = not tested or not shown; [ ] = another dose, or the depositor's remark. An excerpt weighted towards active compounds, which were near 19% of everything screened. Unless noted, the call rests on the fitted dose curve; in most records, active means well fitted curve in the direction sought with a large enough effect; inconclusive means small, poorly fitted or top-dose-only effect, or another doubt; inactive means no such curve, though single readings can be large; an effect the other way counts as inactive or inconclusive. Unless noted, on the % scale 0 is the no-effect control and ±100 the full control effect.

SMILES | HT1080NT lethal | IL-1B inflam inh | ELG1 DNA repair | DT40 TDP1 CPT | HT1080 IDH1KD tx | TDP1 cell noCPT
S=C(N/N=C/c1ccc(Br)cc1)N1CCCCC1 | -15.8% | -7.7 | ? | 1.16µM* | -25.9% | ?
Cc1ccc(CN2CCN(CC(=O)N=Nc3c(O)[nH]c4ccccc34)CC2)cc1 | -14.4% | -2.0 | 8.2µM* | ? | -23.6% | 14.6µM*
Cc1cccc(OC2CCN(Cc3c(C(=O)N4CCCC4)nc4ccccn34)CC2)c1 | -6.5% | 3.2 | -15.0% | ? | -11.5% | ?
CCc1nccn1S(=O)(=O)c1ccccc1[N+](=O)[O-] | 2.2% | 5.4 | -3.3% | 4.6% | 6.1% | 2.6%
Cc1noc(C)c1S(=O)(=O)Nc1ccc(C(=O)Nc2ccc(C(C)C)cc2)cc1 | · | · | · | 11.6µM* | · | 9.2µM*
CCOC(=O)C1CCN(S(=O)(=O)CCNC(=O)c2ccc3c(c2)OCO3)CC1 | -4.8% | -1.0 | -2.1% | -11.3% | -4.8% | 6.3%
Oc1cc(-c2nc3ccccc3s2)cc2c1OCCN(Cc1cccn1-c1ncccn1)C2 | · | · | · | -4.8%[9.04 µM] | · | 16.4µM*
Cc1ccccc1-n1nc2c(c1NC(=O)C1CC1)CS(=O)(=O)C2 | 9.0% | 15.2 | · | -10.0% | 10.7% | -2.6%
CCCCc1cc(=O)oc2c(C)c(OCc3nn[nH]n3)ccc12 | -18.8% | 7.6 | -0.5% | 23.7% | -1.1% | 0.2%
COc1ccc(CN2CCN(c3ccccn3)CC2)c(OC)c1C | -8.4% | 0.0 | ? | ? | ? | 13µM*
CCOC(=O)C1=CCN(S(=O)(=O)c2ccc(Cl)cc2)C1c1cccc(C)c1 (stereo not given) | -23.8% | 10.6 | · | ? | -24.2% | ?
N#Cc1c2nc3ccccc3nc2n2cc(NC(=O)c3ccc(F)cc3)ccc12 | -1.6% | -7.1 | 6.3% | 4.11µM* | 6.6% | 4.61µM*
Cc1cc(C)c(C#N)c(=N)o1 | -3.9% | 0.2 | ? | 20.6µM* | -0.1% | 25.9µM*
O=C(/C=C\c1ccco1)Nc1cc([N+](=O)[O-])ccc1F | 1.46µM* | 22.3 | 26.6% | 2.06µM* | ? | 1.64µM*
Cc1cc(C)c(NC(=O)C2CCN(c3nn4c(=O)cc(C)nc4s3)CC2)c(C)c1 | · | · | · | ? | · | -23.5%
CCN(CC)S(=O)(=O)c1ccc(N2CCOCC2)c(NS(=O)(=O)c2ccc(Cl)s2)c1 | -2.8% | 16.8 | · | -21.0% | -1.2% | -19.9%
COc1ccccc1-c1nn(CCC(=O)Nc2cccc(C(C)=O)c2)c2nc(C)cc(C)c12 | · | · | · | ? | · | 16.4µM*
CCOc1ccc(NC(=O)CN2C(=O)COc3ccccc32)cc1 | 2.4% | 27.2 | 21.2% | -1.3% | -4.5% | -0.6%
CCOC(=O)N1CCC(NC(=O)C2CCN(C(=O)c3cc4oc(C)cc4n3Cc3c(F)cccc3Cl)CC2)CC1 | -0.3% | 22.8 | ? | ? | -11.3% | 14.6µM*
Cc1onc(-c2ccccc2Cl)c1C(=O)NNC(=O)c1ccccc1F | 5.6% | 8.7 | ? | 22.2% | 3.2% | -2.0%
CN1C[C@@H]2C[C@H]1CN2c1cc2c(cc1F)c(=O)c(C(=O)O)cn2C1CC1 | · | · | · | 6.68µM* | · | 6.68µM*
CCn1cc(CN2CCCC(C(=O)Nc3cccc(-n4cccn4)c3)C2)cn1 (stereo not given) | -3.7% | 8.6 | · | -24.6% | -1.1% | -25.1%
CC(C)(C)OC(=O)C[C@@H]1C/C=C\C[C@H](CC(=O)N[C@H](CO)Cc2ccccc2)C(=O)N[C@@H](Cc2c[nH]c3ccccc23)COC1=O | 1.8% | -6.9 | -28.2% | 25.9µM* | -3.1% | ?
COc1cc(OC)c(NC(=O)C2CCN(S(=O)(=O)c3c(C)noc3/C=C/c3c(C)cc(C)cc3C)CC2)cc1Cl | · | · | · | -2.7% | · | -18.7%
S=C(Nc1cccc(Cl)c1)NC1CCCCC1 | -15.0% | -14.6 | 0.0% | -8.9% | -21.8% | -28.5%
SMILES | HT1080NT lethal | IL-1B inflam inh | ELG1 DNA repair | DT40 TDP1 CPT | HT1080 IDH1KD tx | TDP1 cell noCPT
Cc1ccc2c(c1)N(C(=O)N1CCC(C(=O)Nc3cccc(F)c3)CC1)CCO2 | · | · | · | ? | · | 18.4µM*
N#Cc1ccccc1S(=O)(=O)Nc1ccc2c(c1)OCCO2 | -1.4% | -4.8 | 11.4% | 1.2% | 7.7% | -13.2%
CNc1cc(-c2ccc(O)cc2C)ncn1 | 7.3% | 23.3 | · | -7.9% | 8.5% | -27.5%
COc1ccc(CNCc2ccc3c(c2)OCO3)cc1Br | 2.0% | -23.1 | 0.3% | ? | -1.7% | 16.4µM*
CCOP(=O)(OCC)C(NC(C)=O)C(=O)c1ccccc1 (stereo not given) | 1.2% | -22.2 | 9.9% | -4.8% | -1.6% | 3.66µM*
CCCc1ccc(OC(C)c2nc(-c3ccc(-n4cccc4)cc3)no2)cc1 (stereo not given) | · | · | · | -24.4% | · | ?
Cc1nc2cc(-c3cccc(F)c3)nn2c(C)c1CCC(=O)N1CCN(c2ccccn2)CC1 | 0.3% | 4.0 | 17.7% | -3.6% | 20.8% | -20.8%
Cc1cc(C)n2nc(SCC(=O)N3CC(C)CC(C)C3)nc2n1 (stereo not given) | 9.1% | 29.8 | 0.3% | 20.8% | 10.8% | -4.0%
COc1cc(C(=O)Nc2ccccc2N2CCCCC2)cc(OC)c1OC | 6.3% | -20.1 | 20.6µM* | ? | -7.7% | 20.6µM*
Cc1cccc2sc(NC(=O)C3CC3)nc12 | 4.7% | 6.3 | 14.0% | 3.2% | 3.7% | -1.0%
CCOc1cccc(CNc2ccc(O)cc2)c1OCc1ccc(Cl)cc1Cl | ? | ? | ? | 14.6µM* | 20.6µM* | 20.6µM*
